M1 PAM – human CHRM1 positive allosteric modulation. CHO-K1 hM1, Fluo-8 calcium fluorescence, ACh EC20; 0% = ACh EC20, 100% = maximal ACh. P11229. actives 0.088% (n = 360,000). activation, % at 3 µM. AID 588819; in the data active = activation above about 19%, passing the limit was not always enough
Target sequence (P11229 whole entry, looked up): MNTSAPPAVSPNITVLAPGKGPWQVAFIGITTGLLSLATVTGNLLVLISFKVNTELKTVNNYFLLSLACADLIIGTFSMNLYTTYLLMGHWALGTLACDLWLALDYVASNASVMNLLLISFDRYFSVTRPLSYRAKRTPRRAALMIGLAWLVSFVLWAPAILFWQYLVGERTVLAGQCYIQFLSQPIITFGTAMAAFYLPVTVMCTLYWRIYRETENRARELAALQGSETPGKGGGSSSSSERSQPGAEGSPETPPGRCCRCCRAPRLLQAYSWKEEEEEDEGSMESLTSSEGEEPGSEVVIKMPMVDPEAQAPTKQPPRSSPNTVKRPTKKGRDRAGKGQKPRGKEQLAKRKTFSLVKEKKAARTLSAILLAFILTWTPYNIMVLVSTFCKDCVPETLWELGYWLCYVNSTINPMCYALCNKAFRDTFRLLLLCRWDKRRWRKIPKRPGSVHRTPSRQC
CHO-K1 Ca antag – nonselective inhibitor or artifact in parental CHO-K1 cells; ATP-induced calcium, Fluo-8 fluorescence; inhibition, % at 3 µM; actives 0.6% (n = 360,000); AID 602250;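 active = inhibition above a per-plate cutoff, the plate's mean sample inhibition plus 3 SD, cut at about 24% in these data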;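 note: 0% = DMSO plus EC80 ATP and 100% = DMSO alone without ATP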
CHO-K1 Ca PAM – counter-screen for M1 PAMs: effect in parental CHO-K1 cells | ATP EC20, Fluo-8 calcium fluorescence; 0% at ATP EC20, 100% at ATP max | activation, % at 3 µM | actives 0.02% (n = 360,000) | AID 602247;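 active = activation above the run cutoff, the mean activation of all test compounds plus 3 SD, cut at about 40% in these data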;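 note: peak over basal fluorescence ratio in a 140 s read after ATP addition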
M1 antag – human CHRM1 antagonism. P11229. CHO-K1 hM1, Fluo-8 calcium fluorescence, ACh EC80 antagonist. inhibition, % at 3 µM. actives 1.3% (n = 360,000). AID 588852;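 active = percent inhibition above its own plate's cutoff, namely the mean of that plate's compound wells plus 3 SD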;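 note: peak over basal fluorescence ratio during 140 s after agonist addition; 0% = ACh EC80 plus DMSO and 100% = DMSO alone without agonist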
M1 ag – activates human CHRM1 receptor; P11229; activation, % at 3 µM; CHO-K1 hM1, Fluo-8 calcium fluorescence, agonist mode; 0% DMSO, 100% acetylcholine EC100; actives 0.33% (n = 360,000);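 active = activation above the run's mean compound activation plus 3 SD, cut at about 16% in these data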;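 note: peak over basal fluorescence ratio within a 140 s kinetic read after compound addition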
M1 ag parental – M1 agonist counterscreen hit in parental CHO-K1 cells. Fluo-8 calcium fluorescence; scaled to maximal ATP response, vehicle zero. AID 602248. actives 0.48% (n = 360,000). activation, % at 3 µM; in the data active = activation above about 15%;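 note: untransfected CHO-K1 host cells lacking M1 receptor as counterscreen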
* = called active by the depositor; · = not tested or not shown; ! = repeats disagree. Only some compounds are listed: those with a hit (about 2.3% of all), similar ones and a draw of the others.

SMILES	M1 PAM	CHO-K1 Ca antag	CHO-K1 Ca PAM	M1 antag	M1 ag	M1 ag parental
CSc1cccc(NC(=O)CCCNC(=O)c2ccc(Cl)cc2)c1	1.9	-19.1	8.2	-4.1	-7.8	1.5
CN(C)c1ccc(/C=C(\C#N)C(=O)Nc2nc3c(s2)CCN(Cc2ccccc2)C3)cc1	-11.5	16.6	-28.6	34.7*	20.9*	15.0
CC1(Cc2ccccc2Cl)C(=O)Nc2c(Cl)ccc(Cl)c21 (stereo unspecified)	6.2	-8.4	20.0	-3.3	1.1	0.0
CCOc1ccc(NC(=O)c2ccccc2OCC(=O)c2ccccc2)cc1	2.6	-3.8	8.5	-1.2	-3.9	0.0
COc1ccc(NC(=O)C2Cc3c(-c4cccc(C(C)=O)c4)ccnc3O2)cc1OC (stereo unspecified)	-5.1	23.9*	-16.5	6.3	6.3	2.4
COc1cccc(C(NC(C)=O)c2nc(-c3cccc(F)c3)cs2)c1 (stereo unspecified)	4.1	-10.4	30.2	-4.6	-1.8	2.1
Cc1ccc(Cn2c(=O)c3ccccc3n3nc(C)cc23)cc1	-1.0	-5.0	-7.3	10.3	-2.2	0.1
C=C(C)COc1ccc(-c2n[nH]c(C)c2-c2ccc(OC)c(OC)c2)c(O)c1	8.3	55.3*	-11.6	-7.0	-0.2	-1.1
O=C(/C=C/c1cn(-c2ccccc2)nc1-c1ccccc1)Nc1ccc(C(=O)O)cc1	-21.4	-2.7	2.1	98.2*	-4.9	-0.1
O=C(CCC1CCCN(Cc2ccc3c(c2)CCO3)C1)NCc1ccc(F)c(F)c1 (stereo unspecified)	-29.7	12.4	-5.7	32.8*	-11.8	-0.1
CN1CCN(CCCNC(=O)c2cc3c(=O)n(C)c4ccccc4c3s2)CC1	-13.5	28.6*	-7.1	20.4	-7.7	-0.2
O=C(Nc1ccc([N+](=O)[O-])cc1)Nc1ccc(OC(F)F)c(Cl)c1	-15.0	25.1*	8.0	40.2*	1.1	32.3*
O=C(NCC(c1ccco1)N1CCCCC1)c1ccc(COc2ccc(Cl)cc2)cc1 (stereo unspecified)	-26.0	-4.2	22.1	79.5*	-4.8	2.1
CCc1c(C#N)c(SCCC(=O)Nc2ccc(F)cc2)nc2c1C(=O)CC(C)(C)C2	-18.5	1.9	0.1	38.3*	0.4	3.5
CCOC(=O)Cc1csc(NC(=O)Nc2ccc(OC(F)(F)F)cc2)n1	-17.4	34.3*	-15.3	41.2*	5.0	10.4
COc1ccc(-n2nc(C(=O)NCC(=O)Nc3cc(OC)c(OC)c(OC)c3)c3ccccc3c2=O)cc1	-13.4	2.2	-13.7	27.4*	-2.2	5.8
O=C(NNC(=S)NC(=O)c1cccc([N+](=O)[O-])c1)c1ccc(O)cc1	8.1	-11.9	1.1	-8.7	-3.1	-0.1
Cc1cc(C)c(Nc2ncnc(N)n2)c(C)c1	14.4	5.5	-18.1	-15.9	-3.3	0.1
C(=NNc1ccc2ccccc2n1)c1ccccn1	4.9	9.0	8.0	-9.9	-8.9	1.6
CCCOc1ccc(C(=O)NNC(=S)NC(=O)c2ccccc2)cc1	-37.5	42.2*	-39.2	69.2*	115.4*	105.0*
COCc1c(C(=O)OCC(=O)N(C)C2CCS(=O)(=O)C2)oc2ccccc12 (stereo unspecified)	-19.1	-6.2	-1.1	35.7*	-8.8	0.1
O=C(c1ccc(OC2CCN(CCc3ccccc3)CC2)cc1)N1CCCC1	-9.6	-7.7	10.9	8.7	-4.8	1.5
COC(=O)C1=C(C)Nc2ncnn2C1c1ccc(OC(=O)c2ccccc2)cc1 (stereo unspecified)	0.1	-16.5	4.9	-27.6	-4.0	-0.1
CCOC(=O)N1CCC(NCCNC(=O)c2ccccc2Cl)CC1	-15.6	10.4	-7.3	38.2*	43.4*	-0.4
COc1ccc(CNC(=O)C2CCCN2CCc2ccccc2)cc1OC (stereo unspecified)	11.2	-19.7	11.2	-8.8	-11.1	17.1*
SMILES	M1 PAM	CHO-K1 Ca antag	CHO-K1 Ca PAM	M1 antag	M1 ag	M1 ag parental
Clc1cccc(-c2ccc3nccn3c2)c1Cl	1.0	9.7	-8.5	-13.1	-6.6	1.2
C[C@H](O)[C@@H]1CN2CCc3c([nH]c4ccccc34)[C@@H]2C[C@@H]1N(C)C(=S)Nc1ccc(C#N)cc1	8.4	8.8	10.1	-6.2	-9.7	0.6
COc1ccc(CNC(=O)COC(=O)CN2C(=O)C3CC=CCC3C2=O)cc1 (stereo unspecified)	26.5*	2.2	-4.7	-24.0	3.2	0.1
COc1ccc(CNC(=O)CSc2nc3cccnc3s2)cc1	0.8	1.5	5.1	-3.4	-3.3	0.5
Cc1nnc(SCC(=O)Nc2ncc(S(=O)(=O)c3ccc([N+](=O)[O-])cc3)s2)s1	10.7	0.9	43.8*	-10.6	-4.0	0.6
O=C(Nc1ccccc1)c1cc(C2CCCN(C(=O)c3ccccc3)C2)on1 (stereo unspecified)	0.9	-13.7	16.8	-9.0	-8.1	1.5
CC1CCN(CCC(=O)N2CCCc3c2c(=O)oc2ccc(O)cc32)CC1	-1.8	-6.4	4.9	-2.4	-6.4	-0.1
Cc1cc(C)c2cc(CN(CCO)C(=O)Nc3ccc(F)cc3)c(=O)[nH]c2c1	2.4	25.8*	-7.0	-4.8	-1.7	-0.4
Cc1ccc(NC(=O)c2cnc(N3CCN(c4ccccn4)CC3)c3ccccc23)c(Br)c1	-27.4	25.9*	-6.5	32.4*	-4.8	5.9
COc1ccc(-c2n[nH]c(C)c2-c2ccc(Cl)cc2)c(O)c1	5.3	-0.3	1.7	-10.3	-2.5	0.0
O=c1[nH]c2cc3ccccc3cc2nc1-c1nnnn1C1CCCC1	·	-8.8	22.7	·	·	4.0
COc1ccc(CNC(=O)Cn2cc([N+](=O)[O-])cn2)cc1	7.8	56.9*	-16.3	-7.8	-1.7	-1.2
Cc1cc(C(=O)N(C)CC2CCCN(CCc3ccc(F)cc3)C2)c(C)o1 (stereo unspecified)	-16.8	-6.9	10.0	18.9	-7.0	-0.2
O=[N+]([O-])c1ccc(C(O)CN=Cc2ccc(O)cc2O)cc1 (stereo unspecified)	6.7	-4.6	13.2	-7.6	-1.4	0.7
O=C(NCC(=O)N1CCN(Cc2ccc3c(c2)OCO3)CC1)c1ccccc1F	-0.1	-14.2	0.9	2.0	0.4	0.8
COc1ccc(CNCCNC(=O)c2nonc2N)cc1OC	9.2	23.2	-4.9	4.4	-4.2	-0.2
CC(C)N1CCN(C(=O)c2ccc(OC3CCN(CCc4ccccc4)CC3)cc2)CC1	-20.0	-0.2	6.5	42.8*	-6.2	0.0
COc1ccc(C2=NS(=O)(=O)N(C)C(C(=O)Nc3ccc(C)cc3)=C2)cc1	-18.7	3.3	10.8	18.0	3.5	10.1
